In paper PMC9838217, “Structure of SALL4 zinc finger domain reveals link between AT-rich DNA binding and Okihiro syndrome” one finds binding signal data, which are given here for 40 sequences.

Numbering of substitutions follows the chain as printed.

One experiment addresses T1, SALL4 ZFC4 R900W (HT-SELEX) (Mus musculus, UniProt Q8BX22 870-940, R900W).
T1 sequence: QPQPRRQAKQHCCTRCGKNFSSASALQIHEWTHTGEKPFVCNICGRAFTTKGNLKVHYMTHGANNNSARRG
The experiment is described as follows: HT-SELEX; high values mean tight binding. The following applies: protein: recombinant; vector His6-GST; dsDNA, one strand shown. The procedure, abridged:
(§1)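 Purified recombinant mouse SALL4 zinc finger cluster 4 (residues 870–940, 1 µg) and library DNA (1.5 µg first cycle, 200 ng later) were incubated for 10 min at room temperature in 100 µl of 10 mM Tris–HCl pH 7.5, 50 mM NaCl, poly(dI-dC) and DTT. After Ni2+ bead capture and up to 6 triplicate cycles of selection, DNA was MiSeq-sequenced and scanned for 6-mers. Binding signal is the fold change in each canonical k-mer's read fraction relative to the initial random library.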
As for CTTTAA, the binding signal was 1.95 ± 0.0889 fold-change vs cycle 0.
TATGAA: the binding signal came to 2.1 ± 0.116 fold-change vs cycle 0.
Same read-out and setting: the figure for GTACAA is 1.26 ± 0.0443 fold-change vs cycle 0; for CATTAA it is 1.95 ± 0.11 fold-change vs cycle 0.
For CGTTGA, the binding signal turned out to be 0.763 ± 0.00493 fold-change vs cycle 0.
Regarding AGGGTG, the binding signal turned out to be 0.567 ± 0.0247 fold-change vs cycle 0.
Still for that read-out and setting: the figure for AAGCTC is 0.76 ± 0.0539 fold-change vs cycle 0.
For CATGAC, the binding signal was 0.938 ± 0.0407 fold-change vs cycle 0.
CGAGAC: the binding signal stood at 0.454 ± 0.0153 fold-change vs cycle 0.
As for ACGAAC, the binding signal was found to be 0.807 ± 0.0318 fold-change vs cycle 0.
Regarding ATCCAC, the binding signal came out at 0.953 ± 0.0135 fold-change vs cycle 0.
On the same count and under the same terms, the same measure for CTCAAG: 1.02 ± 0.032 fold-change vs cycle 0; for ACCACG: 0.428 ± 0.0163 fold-change vs cycle 0.
Still for that read-out and setting: the figure for GGACTA is 0.855 ± 0.0609 fold-change vs cycle 0.
Turning to TAAGCA, the binding signal amounted to 1.3 ± 0.0615 fold-change vs cycle 0.
Turning to AACACT, the binding signal stood at 1.39 ± 0.0403 fold-change vs cycle 0.
With TCCTCA, the binding signal was 1.04 ± 0.0214 fold-change vs cycle 0.
On the same count and under the same terms, the same measure for GTGGTA: 0.849 ± 0.0366 fold-change vs cycle 0.
For the sequence CAGAAG, the binding signal was 0.933 ± 0.0195 fold-change vs cycle 0.
In the case of CGATTA, the binding signal came out at 1.17 ± 0.0726 fold-change vs cycle 0.
The same measure, in the same setting: the same measure for CCAAAG: 0.801 ± 0.0292 fold-change vs cycle 0; for CTGAGA: 0.922 ± 0.033 fold-change vs cycle 0; for CCGGAA: 0.368 ± 0.0111 fold-change vs cycle 0.
On the same count and under the same terms, the figure for GACTAC is 0.891 ± 0.0393 fold-change vs cycle 0; for AATCTA it is 2 ± 0.0814 fold-change vs cycle 0; for ACATAT it is 1.97 ± 0.122 fold-change vs cycle 0.
Same read-out and setting: the figure for GGACAC is 0.454 ± 0.013 fold-change vs cycle 0.
Regarding AGGGAC, the binding signal is 0.559 ± 0.0327 fold-change vs cycle 0.
The same measure, in the same setting: the figure for CTAAGA is 1.51 ± 0.0736 fold-change vs cycle 0.
On the same count and under the same terms, the figure for ATGACC is 0.891 ± 0.0488 fold-change vs cycle 0.
As for ATCGGA, the binding signal turned out to be 0.804 ± 0.0524 fold-change vs cycle 0.
Consider ACCCAC, for which the binding signal stood at 0.506 ± 0.0282 fold-change vs cycle 0.
With GGATCC, the binding signal came out at 0.559 ± 0.0217 fold-change vs cycle 0.
Same read-out and setting: the figure for ATTGCA is 1.12 ± 0.0435 fold-change vs cycle 0.
Still for that read-out and setting: the same measure for CGTGTA: 0.756 ± 0.0247 fold-change vs cycle 0; for AGTTCG: 0.741 ± 0.0101 fold-change vs cycle 0.
For AGACTA, the binding signal is 1.47 ± 0.0959 fold-change vs cycle 0.
Regarding CAACAC, the binding signal worked out at 0.8 ± 0.0226 fold-change vs cycle 0.
Still for that read-out and setting: the figure for AGGCTA is 0.751 ± 0.013 fold-change vs cycle 0; for TACCAA it is 1.33 ± 0.0163 fold-change vs cycle 0.

The next experiment deals with T2, SALL4 ZFC4 G921D (HT-SELEX) (Mus musculus, UniProt Q8BX22 870-940, G921D).
T2 sequence: T1 sequence with W31R, G52D
Briefly: HT-SELEX; high values mean tight binding. The conditions noted are these: protein: recombinant; vector His6-GST; dsDNA, one strand shown. Put shortly:
as §1
As for CTTTAA, the binding signal amounted to 1.69 ± 0.149 fold-change vs cycle 0.
On the same count and under the same terms, the figure for TATGAA is 1.85 ± 0.171 fold-change vs cycle 0; for GTACAA it is 1.22 ± 0.0489 fold-change vs cycle 0; for CATTAA it is 1.74 ± 0.165 fold-change vs cycle 0.
Still for that read-out and setting: the same measure for CGTTGA: 0.839 ± 0.0136 fold-change vs cycle 0; for AGGGTG: 0.648 ± 0.0341 fold-change vs cycle 0; for AAGCTC: 0.866 ± 0.0327 fold-change vs cycle 0.
The same measure, in the same setting: the figure for CATGAC is 1 ± 0.0669 fold-change vs cycle 0; for CGAGAC it is 0.565 ± 0.0671 fold-change vs cycle 0; for ACGAAC it is 0.861 ± 0.0438 fold-change vs cycle 0.
With ATCCAC, the binding signal was 0.986 ± 0.0515 fold-change vs cycle 0.
Same read-out and setting: the same measure for CTCAAG: 1.04 ± 0.0506 fold-change vs cycle 0; for ACCACG: 0.523 ± 0.0453 fold-change vs cycle 0; for GGACTA: 0.897 ± 0.0585 fold-change vs cycle 0.
As for TAAGCA, the binding signal is 1.26 ± 0.0364 fold-change vs cycle 0.
On the same count and under the same terms, the figure for AACACT is 1.33 ± 0.0261 fold-change vs cycle 0; for TCCTCA it is 1.06 ± 0.0234 fold-change vs cycle 0.
As for GTGGTA, the binding signal is 0.874 ± 0.0298 fold-change vs cycle 0.
In the case of CAGAAG, the binding signal stood at 0.93 ± 0.0319 fold-change vs cycle 0.
Turning to CGATTA, the binding signal turned out to be 1.18 ± 0.023 fold-change vs cycle 0.
The same measure, in the same setting: the figure for CCAAAG is 0.848 ± 0.0204 fold-change vs cycle 0; for CTGAGA it is 0.951 ± 0.0498 fold-change vs cycle 0; for CCGGAA it is 0.491 ± 0.0897 fold-change vs cycle 0.
For the sequence GACTAC, the binding signal was found to be 0.967 ± 0.0652 fold-change vs cycle 0.
On the same count and under the same terms, the figure for AATCTA is 1.8 ± 0.18 fold-change vs cycle 0; for ACATAT it is 1.75 ± 0.16 fold-change vs cycle 0; for GGACAC it is 0.559 ± 0.0612 fold-change vs cycle 0.
As for AGGGAC, the binding signal turned out to be 0.674 ± 0.0751 fold-change vs cycle 0.
The same measure, in the same setting: the same measure for CTAAGA: 1.42 ± 0.0981 fold-change vs cycle 0; for ATGACC: 0.947 ± 0.065 fold-change vs cycle 0.
For the sequence ATCGGA, the binding signal worked out at 0.928 ± 0.0274 fold-change vs cycle 0.
The same measure, in the same setting: the figure for ACCCAC is 0.606 ± 0.0557 fold-change vs cycle 0; for GGATCC it is 0.643 ± 0.0527 fold-change vs cycle 0.
Consider ATTGCA, for which the binding signal was found to be 1.18 ± 0.0324 fold-change vs cycle 0.
With CGTGTA, the binding signal was found to be 0.812 ± 0.0246 fold-change vs cycle 0.
Still for that read-out and setting: the figure for AGTTCG is 0.828 ± 0.0183 fold-change vs cycle 0; for AGACTA it is 1.41 ± 0.0994 fold-change vs cycle 0.
The same measure, in the same setting: the same measure for CAACAC: 0.849 ± 0.0276 fold-change vs cycle 0.
The same measure, in the same setting: the same measure for AGGCTA: 0.829 ± 0.0213 fold-change vs cycle 0; for TACCAA: 1.32 ± 0.055 fold-change vs cycle 0.
